An excerpt weighted towards active compounds, which were near 19% of everything screened.
IL1B secr inh: inflammasome signaling inhibition, IL-1 beta readout. activity change, % at 57.5 µM. THP-1 LPS/ATP IL-1B secretion, AlphaLISA, 16 h; active compounds read low. hit rate 4.7% among 360,000; in the data active = activity change below about -50%; inconclusive = mostly about -30% to -49%
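THP-1 cells pretreated 1 hr with compounds (up to 57.5 uM final), then stimulated with LPS (250 ng/mL final) plus ATP (1.25 mM final); secreted IL-1B measured by AlphaLISA after 16 hr, decreased signal indicating inhibition.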
HT1080-NT tox: kills 2HG-producing HT-1080-NT fibrosarcoma cells; HT-1080-NT fibrosarcoma viability, CellTiter-Glo ATP luminescence, 48 h; Potency, µM (series often up to 46.1 µM), for the others: at the highest dose activity, negative = less viability, actives largely listed as cytotoxic; hit rate 1.6% among 360,000;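 note: NT is the 2HG producing partner of a matched IDH1 knockdown line; potency is the fitted concentration of half-maximal effect; 0% = DMSO-treated cells and -100% = media-only wells without cells; nearly all actives have a fitted effect of over 55% in size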
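Viability of the 2HG-overproducing fibrosarcoma line after 48 hours of compound exposure at 37 degrees C was determined by luminescence with CellTiter-Glo, and concentration-effect curves were then fitted and categorized.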
DT40 TDP1 no CPT: qHTS for Inhibitors of human tyrosyl-DNA phosphodiesterase 1 (TDP1): qHTS in cells in absence of CPT. DT40 Tdp1-/- hTDP1 cells, no CPT, ATP luminescence, 48 h. Potency, µM (titrated, usually from 46.2 µM), inactives show at the highest dose activity change, negative = growth inhibition, hits mostly inhibitors. hit rate 15% among 420,000; note: potency is the fitted concentration of half-maximal effect; nearly all actives have a fitted effect of over 55% in size
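No-CPT arm: Tdp1-/-;hTDP1 DT40 cells (400/well) plus compounds, incubated ≥48 hr at 37 °C. Readout CellTiter-Glo luminescence.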
HT1080 IDH1KD tx: HT-1080 IDH1 knockdown cell toxicity (counter line) | Potency, µM (highest dose often 46.1 µM), inactives show at the highest dose activity, negative = toxicity, usual class: cytotoxic | hit rate 2% among 360,000 | AID 686971 | HT-1080 IDH1 knockdown viability, ATP luminescence, 48 h;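 note: potency is the fitted concentration of half-maximal effect; 0% = DMSO wells and -100% = cell-free medium wells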
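Assay cells: HT-1080 with IDH1 knockdown, 750 per well, RPMI/5% FBS. Exposure: 48 h at 37 °C following 2 h pre-incubation. Read: CellTiter-Glo luminescence; fitted concentration-response, curve class assigned.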
DT40 TDP1 CPT: DT40-hTDP1 cell growth loss with CPT | chicken DT40 Tdp1-/-;hTDP1 cells + 20 nM CPT, ATP luminescence, 48 h | Potency, µM (highest dose often 46.2 µM), for inactives: top-dose activity change, negative = growth inhibition, usual class: inhibitors | hit rate 12% among 420,000 | AID 686979; note: potency is the fitted concentration of half-maximal effect; nearly all actives have a fitted effect of over 55% in size
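Chicken DT40 Tdp1-/- cells complemented with human TDP1, 400 cells/well, exposed to compounds plus 20 nM camptothecin for at least 48 h at 37 C; viability read as ATP content by CellTiter-Glo luminescence.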
ELG1 DNA repair: blocks ELG1-dependent DNA repair in HEK293T cells; hit rate 2.3% among 330,000; AID 504467; Potency, µM (titrated, usually from 46.1 µM), for the others: top-dose activity change, negative = inhibition, most hits filed as inhibitors; HEK293T ELG1-luciferase reporter, luminescence, 16 h; DNA damage induced by 5-fluorouridine; note: potency is the fitted concentration of half-maximal effect; nearly all actives have a fitted effect of over 55% in size
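Quantitative HTS, concentration-response format. 2,000 cells/well co-treated with 5-fluorouridine and compound, 16 hr in 5% CO2 at 37 °C; ONE-Glo luminescence read after 30 min.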
The depositor's hits bear a star; ? = inconclusive; . = no result given. Unless noted, calls come from the whole dose curve; as a rule, active = well fitted curve in the direction sought with a large enough effect; inconclusive = small, poorly fitted or top-dose-only effect, or another doubt; inactive = no such curve, though single readings can be large; an effect the other way counts as inactive or inconclusive. Unless noted, % is set by controls: 0 for no effect and ±100 for the full control effect.

SMILES	IL1B secr inh	HT1080-NT tox	DT40 TDP1 no CPT	HT1080 IDH1KD tx	DT40 TDP1 CPT	ELG1 DNA repair
O=S(=O)(c1ccccc1)N1CCN(c2nc(-c3cccnc3)nc3ccccc23)CC1	43.5	-1.5%	20.6µM*	-5.7%	?	?
OC(COc1ccc(CNCCc2ccc(C(F)(F)F)cc2)cc1)CN1CCCCC1 (stereo not given)	-23.6	23.1µM*	5.8µM*	23.1µM*	4.61µM*	?
CCCS(=O)(=O)N1CC(=O)N(c2cccc(F)c2)C(C)(C(=O)NC2CCCCCC2)C1 (stereo not given)	.	.	-18.5%	.	-27.3%	.
COC(=O)[C@@]1(Cc2ccc(OC)cc2)[C@@H]2[C@@H](CC(=O)[C@H]2CC(=O)C(=O)N(C)C)CN1C(=O)c1ccccc1	-21.2	1.1%	?	-0.5%	23.1µM*	2.7%
CCOC(=O)N1CCN(S(=O)(=O)c2c(C)cc(C)cc2C)CC1	15.3	-5.3%	?	0.3%	-5.7%	-6.4%
N#CC1=C(N)S[C@H](C(=O)C23CC4CC(CC(C4)C2)C3)[C@H]1c1ccncc1	-15.3	23.1µM*	?	?	?	2.7%
COc1cccc(C(=O)Nc2ncc3c(n2)CC(C)(C)CC3=O)c1	-3.6	-13.3%	16.4µM*	-12.4%	?	6.6%
COc1ccc(-c2noc(N3CCC(C(=O)N(C)c4ccccc4)CC3)n2)cc1	-2.7	-11.2%	29.1µM*	-4.5%	?	-22.6%
COc1ccc(-c2noc(N3CCC(C(=O)NC(C)c4ccccc4)CC3)n2)cc1 (stereo not given)	-0.6	0.0%	25.9µM*	-10.8%	?	13µM*
Cc1noc(C)c1NC(=O)Nc1ccc2c(c1)C(=O)N([C@H](C)CO)C[C@@H](C)[C@@H](CN(C)S(=O)(=O)c1cn(C)cn1)OCCCC[C@H](C)O2	-4.5	4.8%	0.7%	5.1%	-1.9%	.
NC(=O)C1CCN(C(=O)C2CC(=O)N(c3ccc(F)cc3)C2)CC1 (stereo not given)	-10.6	3.5%	20.9%	15.2%	5.3%	20.6%
CC1(Cc2ccccc2C#N)C(=O)Nc2ccc(OC(F)(F)F)cc21 (stereo not given)	-21.6	1.1%	-28.1%	-7.7%	-29.5%	.
O=C(CN1C2=NCCN2c2ccccc21)c1ccc(Br)cc1	-25.3	-25.8%	?	-15.2%	?	-6.3%
Cc1ccc(CSc2nc3ccccc3c(=O)n2C)cc1	54.5	-22.8%	?	-14.3%	?	?
COc1ccc(S(=O)(=O)CCC(=O)N2CCN(c3ccc(F)cc3)CC2)cc1	-1.5	16.2%	25.9µM*	6.3%	20.6µM*	0.0%
COc1ccc(C(=O)/C=C2/C(=O)Nc3ccccc32)cc1	?	?	4.11µM*	?	9.2µM*	?
COc1ccccc1C(=O)O[C@H]1[C@H](Cc2ccccc2)NS(=O)(=O)[C@H]2C[C@@H]3C=C[C@]12O3	-4.0	3.7%	6.7%	4.0%	-27.9%	5.5%
O=C1C(Nc2ccccc2)=C(NS(=O)(=O)c2ccccc2)C(=O)c2ccccc21	-8.8	-16.9%	?	-14.1%	-29.1%	2.5%
Cc1cccc(N=Cc2[nH]c3ccc(Br)c(Cl)c3c2O)c1	43.4	?	?	-0.6%	25.9µM*	?
CC(C)NC(=S)NN=C1CCC(c2ccccc2)CC1 (stereo not given)	10.4	6.9%	16.4µM*	11.9%	?	-2.3%
Cc1ncoc1C(=O)N1CCc2c([nH]c3ccccc23)C1c1ccccc1F (stereo not given)	-6.8	?	-16.4%	-19.8%	-0.9%	-0.2%
CC(C)C1=CC2=CC[C@@H]3[C@](C)(CCC[C@@]3(C)C(=O)O)[C@H]2CC1	.	.	-5.3%	.	-7.7%	.
Clc1ccc2c(-c3ccccc3)nc(-c3cccs3)nc2c1	38.7	14.4%	-10.4%	2.3%	-9.8%	.
O=C1C2C3c4ccccc4C(c4ccccc43)[C@@H]2C(=O)N1c1cccnc1 (stereo not given in full)	-5.0	3.8%	23.1µM*	7.2%	?	?
